An excerpt weighted towards active compounds, which were near 3.9% of everything screened.
DRV1 agonist = GPR32 (DRV1) agonism, beta-arrestin recruitment; O75388; CHO-K1 GPR32 beta-arrestin PathHunter luminescence, 90 min; zero percent set by DMSO-only wells; activation, % at 76.9 µM; 2.5% of 48,000 active;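 active means activation of at least 60% and not above a set upper limit, about 1 call in 100 departs from these limits; inconclusive means activation of 40% to 60%, or above that upper limit; inactive means activation under 40%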; further: 0% is about no effect
Target sequence (O75388 whole entry, looked up): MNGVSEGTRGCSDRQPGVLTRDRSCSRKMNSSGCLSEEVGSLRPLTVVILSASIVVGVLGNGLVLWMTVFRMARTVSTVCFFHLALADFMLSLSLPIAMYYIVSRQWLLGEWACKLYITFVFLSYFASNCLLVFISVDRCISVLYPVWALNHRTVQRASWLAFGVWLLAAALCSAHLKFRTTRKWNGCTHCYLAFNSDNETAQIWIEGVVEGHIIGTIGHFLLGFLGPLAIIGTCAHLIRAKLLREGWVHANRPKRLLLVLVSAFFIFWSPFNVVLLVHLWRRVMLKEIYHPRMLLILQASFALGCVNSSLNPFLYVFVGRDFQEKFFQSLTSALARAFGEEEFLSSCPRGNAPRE
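Beta-arrestin recruitment read-out: luminescence from complemented beta-Gal in CHO-K1 GPR32 PathHunter cells, measured 1 h after detection reagent at ambient temperature following 90 min compound exposure at 37 °C; DMSO served as basal (EC0) control.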
p53null 32C tox = p53 null cell cytotoxicity, permissive temperature. H1299-neo p53 null cells, ATP luminescence, 24 h, 32C. Potency, µM (highest dose often 46.1 µM), without a hit: top-dose activity change, negative = cytotoxicity, actives largely listed as cytotoxic. 0.62% of 55,000 active. AID 903;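 further: potency means the concentration at half of the fitted maximal effect; 0% = DMSO only and -100% = full killing by 100 µM tamoxifen; nearly all actives have a fitted effect of over 55% in size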
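H1299-neo, 600 cells/well; overnight 37C; cpd up to 46 uM, 24 h at 32C; ATPlite luminescence after 20 min RT; normalized to DMSO (0%) and tamoxifen 100 uM (100% kill); Hill-fit AC50.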
HTT-AS act = HTT-AS promoter activation; 0.24% of 48,000 active; Potency, µM (doses to about 57.5 µM), for the others: top-dose activity change, positive = activation, most hits filed as activators; HEK293 HTT-AS promoter firefly luciferase reporter, 24 h; response scale: percent change from vehicle, -100% = no light; AID 1508624; further: potency means the concentration at half of the fitted maximal effect; nearly all actives have a fitted effect of over 55% in size
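Quantitative HTS used concentration series of up to 57.5 uM final on HEK293 luciferase reporter cells, 24 h at 37 degrees C. Readout was Dual-Glo firefly luminescence.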
p53null 39C kill = p53 null cell cytotoxicity, nonpermissive temperature; Potency, µM (titrated, usually from 46.1 µM), without a hit: at the top dose activity, negative = cell killing, hits mostly cytotoxic; 0.97% of 55,000 active; H1299 p53-null (neo) cells, 39C, ATPlite viability, 24 h;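 further: potency means the concentration at half of the fitted maximal effect; 0% = DMSO only and -100% = full killing by 100 µM tamoxifen; nearly all actives have a fitted effect of over 50% in size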
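Concentration-response (up to 46 uM) was run for 24 h at the nonpermissive 39C on H1299-p53A138V or H1299-neo cells. ATP content was measured with ATPlite luminescence. AC50 values were Hill-modeled after normalizing between DMSO and 100 uM tamoxifen killing.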
HTT promoter inh = inhibits huntingtin promoter activity; HEK293 HTT promoter firefly luciferase reporter, 24 h; Potency, µM (doses to about 57.5 µM), without a hit: at the top dose activity change, negative = inhibition, usual class: inhibitors; 0.93% of 48,000 active; further: potency means the concentration at half of the fitted maximal effect; nearly all actives have a fitted effect of over 50% in size
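HEK293 cells carrying firefly luciferase reporters were seeded at 2,500 per well in Opti-MEM and cultured for 24 h. They were then treated with compounds at up to 57.5 uM final for 24 h at 37 degrees C before Dual-Glo luminescence readout.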
The depositor's hits bear a star; ? = inconclusive; / = not tested or not shown; [ ] = dose if it differs, or a comment. Unless noted, the call rests on the fitted dose curve; in most records, active means well fitted curve in the direction sought with a large enough effect; inconclusive means small, poorly fitted or top-dose-only effect, or another doubt; inactive means no such curve, though single readings can be large; an effect the other way counts as inactive or inconclusive.

SMILES	DRV1 agonist	p53null 32C tox	HTT-AS act	p53null 39C kill	HTT promoter inh
Cn1nc(-c2ccc(C(=O)Nc3ccc(F)cc3)cc2)c2ccccc2c1=O	105.2*	?	-43.0%	?	?
CN(C)CCCOC1(Cc2ccccc2)CCCCCC1	-7.6	/	-9.4%	/	-4.9%
Cc1[nH]c(C=C2C(=O)Nc3ccccc32)c(C)c1CCC(=O)O	/	/	-90.3%	/	?
CCOc1ccccc1CNC(=O)c1ccc2nc(N3CCC(C)CC3)sc2c1	5.4	-6.3%	-53.6%	12.2%	1.78µM*
CC(C)(C)[N+]([O-])=Cc1ccc(S(=O)(=O)O)cc1S(=O)(=O)O	/	/	-5.5%	/	-5.9%
COc1ccc(-c2ccc3ncc4c(c3c2)n(-c2ccc(N3CCNCC3)c(C(F)(F)F)c2)c(=O)n4C)cn1	/	/	-93.5%	/	?
O=C(CSc1nnc(-c2ccccc2Br)n1-c1ccccc1)c1ccc(F)cc1	60.2*	31.8%	-29.1%	37.6%	-38.0%
O=C(O)c1cn(C2CC2)c2cc(Cl)c(F)cc2c1=O	-4.7	/	-5.7%	/	12.1%
CCc1ccc(CNC(=O)C2CCCN(c3nn4cc(-c5ccc(F)cc5)nc4s3)C2)cc1 (configuration not stated)	-10.0	-1.2%	-72.5%	-16.3%	3.98µM*
CC(C)(CC(=O)OCC(=O)Nc1ccc(F)c(Cl)c1)CC1=NS(=O)(=O)c2ccccc2N1	114.9*	10.8%	-38.7%	3.6%	?
Cc1ccc(NC(=O)COc2ccc(-c3nn(C)c(=O)c4ccccc34)cc2)cc1	25.8	4.6%	-35.9%	-11.6%	?
CNC(=O)c1c(I)c(NC(C)=O)c(I)c(C(=O)O)c1I	30.3	/	0.7%	/	-0.2%
COc1ccc2cc3cc(C(=O)Nc4cc(C)c(Cl)cc4OC)oc3nc2c1	0.1	2.9%	0.3%	3.2%	-2.0%
CCc1ccccc1NC(=O)CCc1c(C)nc2cc(-c3ccccc3)nn2c1C	22.2	-3.1%	-56.9%	-29.1%	?
NS(=O)(=O)c1ccc(NC2=CC(=O)c3ccccc3C2=O)cc1	/	/	-17.5%	/	-10.2%
COc1ccc(C(=O)c2sc3nc(-c4ccc(F)cc4)ccc3c2N)cc1	97.7*	-5.7%	-8.5%	9.2%	7.7%
COc1ccc(/C=C/C(=O)Nc2ccc(Cl)c(Cl)c2)cc1	67.6*	-11.8%	24.3%	?	-19.3%
COc1ccc(NCc2cccn2-c2nnc(N3CCOCC3)s2)cc1OC	15.7	-9.2%	-6.4%	-1.5%	?
Cc1cc(C(=O)NOCCO)c(Nc2ccc(I)cc2F)n(C)c1=O	/	/	-24.4%	/	-12.0%
CO[C@H]1C=CO[C@@]2(C)Oc3c(C)c(O)c4c(O)c(c(C=NN5CCN(C)CC5)c(O)c4c3C2=O)NC(=O)C(C)=CC=C[C@H](C)[C@H](O)[C@@H](C)[C@@H](O)[C@@H](C)[C@H](OC(C)=O)[C@H]1C	/	/	-6.7%[19.1 µM]	/	-4.2%[19.1 µM]
CC(C)CCCC(C)NCCC(C)C (configuration not stated)	-4.4	/	-8.2%	/	-2.9%
CCOC(=O)c1ccc(N2C(=O)c3n[nH]c(-c4cccs4)c3C2c2cccc(O)c2)cc1 (configuration not stated)	24.0	20µM*	-55.2%	20µM*	?
COc1ccc2c(c1)CC[C@H]1[C@@H]2CC[C@]2(C)[C@@H](NCCCCCCN3C(=O)C=CC3=O)CC[C@H]12	/	/	?	/	31.3%
O=C(O)c1ccc(-c2cc3cccnc3c(-c3ccc4nonc4c3)n2)cc1	/	/	-19.1%	/	10.8%
COc1ccc(-c2nc(N3CCOCC3)c3sc(CN(C)c4ncc(C(=O)NO)cn4)cc3n2)cn1	/	/	?	/	109.3%
SMILES	DRV1 agonist	p53null 32C tox	HTT-AS act	p53null 39C kill	HTT promoter inh
CCS(=O)(=O)c1ncc(Cl)c(C(=O)N(Cc2ccccc2)Cc2ccco2)n1	-8.3	?	-93.5%	?	35.5µM*
O=C(Nc1noc2ccccc12)c1cccc(F)c1	-15.9	?	2µM*	?	67.2%
O=C(N/N=C/c1sc2ccccc2c1O)c1ccccc1	/	7.08µM*	/	/	/
Cc1cc(C)c2c(=O)cc(CSc3nnc(-c4ccccc4)n3C)[nH]c2c1	60.7*	-5.2%	-23.0%	?	-20.1%
CC(=O)c1[nH]c(C)c(C(=O)NCc2ccc(Cl)cc2)c1C	3.4	3.0%	-49.8%	13.0%	15.8µM*
Cn1nc(-c2ccc(OCC(=O)Nc3cccc(C(F)(F)F)c3)cc2)c2ccccc2c1=O	84.7*	-24.5%	-48.9%	?	?

High-throughput results: PubChem, National Center for Advancing Translational Sciences (NCATS)
